# Data: ChEMBL document CHEMBL3988442, “University of Dundee, Small-Polar-MMV Screening Library” (2021)
# Among all 66,000 compounds or so, about 960 (1.5%) showed an effect of 50% or more. The sample as a whole holds a higher share of strong results than the screen did.
# Tested on: Trypanosoma brucei
# Experiment: Trypanosoma brucei 72 hour study
# Assay type: functional, organism-based
# Design: scale not given: in the data most compounds retested in dose-response had high values
smiles,measurement,setting,value
Cn1ccc(C(=O)NC2CCC23CCN(Cc2cnn(C)c2)CC3)c1.O=C(O)C(F)(F)F (stereo unspecified),Percent Effect,"30 µM, 30.03 µM",-26.08%
O=C(Nc1cccnc1)N(Cc1ccccc1)C1CC1,Percent Effect,"30 µM, 30.03 µM",60.16%
CC(C)CN(C(=O)Nc1cccnc1)C1CC1,Percent Effect,"30 µM, 30.03 µM",-2.145%
O=C(c1cccnc1)N(Cc1ccncc1)C1CC1,Percent Effect,"30 µM, 30.03 µM",-21.55%
COc1ccc(CNC2CCN(CCc3ccncc3)CC2)cc1O,Percent Effect,"30 µM, 30.03 µM",21.52%
Cc1ccc(CNC2CCN(CCc3ccncc3)CC2)cc1C,Percent Effect,"30 µM, 30.03 µM",51.93%
Fc1ccc(CNC2CCN(CCc3ccncc3)CC2)cc1F,Percent Effect,"30 µM, 30.03 µM",6.927%
O=C(O)C(F)(F)F.O=C1CCCN1Cc1nnc2n1CCCN(Cc1ccco1)C2,Percent Effect,"30.3 µM, […]",-37.98%
CC(C)(C)CC(=O)NCCn1nc(C2CCNC2)c2cccnc21.Cl (stereo unspecified),Percent Effect,"30.3 µM, […]",-18.41%
COCc1noc(Cn2c(=O)[nH]c3ccccc32)n1,Percent Effect,"30 µM, 30.03 µM",-41.22%
CCN1CCOCC12CCN(C(=O)Cc1cccs1)CC2.O=C(O)C(F)(F)F,Percent Effect,"30.3 µM, […]",-18.12%
CCN1CCOCC12CCN(C(=O)Cc1ccccc1)CC2.O=C(O)C(F)(F)F,Percent Effect,"30 µM, 30.03 µM",60.57%
O=C(Cc1ccccc1)N1CCC2(CC1)COCCN2CC1CC1.O=C(O)C(F)(F)F,Percent Effect,"30 µM, 30.03 µM",11.75%
Cc1noc(C(C)N2CCN(CCC(=O)N3CCOCC3)CC2)n1 (stereo unspecified),Percent Effect,"30 µM, 30.03 µM",-18.56%
Cl.Cn1ncc2c1CCCC2NCc1cccc(F)c1 (stereo unspecified),Percent Effect,"30.3 µM, […]",-9.663%
CCCNC(=O)c1nn(CC)cc1NC(=O)c1c(C)nn(C)c1C,Percent Effect,"30.3 µM, […]",45.33%
CN(Cc1ccco1)C1COC2(CCN(Cc3nccs3)CC2)C1.O=C(O)C(F)(F)F.O=C(O)C(F)(F)F (stereo unspecified),Percent Effect,"30.3 µM, […]",-7.244%
Cc1nccn1CCCn1cncc1-c1ccc2c(c1)CC(C)N2C.Cl (stereo unspecified),Percent Effect,"30.3 µM, […]",-10.42%
O=C(Nc1ccccc1Cl)N1CCN(CC2CC2)[C@@H]2CS(=O)(=O)C[C@@H]21,Percent Effect,"30 µM, 30.03 µM",-39.32%
COc1cccc(Nc2nc(C3CCNCC3)c3sc(C)c(C)n23)c1.Cl,Percent Effect,"30.3 µM, […]",63.57%
CN1CC2(CCN(Cc3cccnc3)CC2)c2cccc(F)c21.Cl,Percent Effect,"30.3 µM, […]",100.8%
O=C(O)C(F)(F)F.O=C(c1ncccn1)N1C[C@H]2CCC[C@@]2(COc2ccccn2)C1,Percent Effect,"30 µM, 30.03 µM",19.9%
Cc1sc2c(C3CCCNC3)nc(Nc3cccc(F)c3)n2c1C.Cl (stereo unspecified),Percent Effect,"30.3 µM, […]",100.1%
COc1cccc(N2CCN(CC(O)c3cc(C)sc3C)CC2)c1 (stereo unspecified),Percent Effect,"30.3 µM, […]",80.96%
CC(C)(C)c1ccc(CN2C[C@H]3C[C@H](O)C[C@H]3C2)c(OCC(N)=O)c1,Percent Effect,"30.3 µM, […]",-6.506%
Cc1c(C)n(Cc2ccccn2)c2nc3c(c(N)c12)CCCC3,Percent Effect,"30 µM, 30.03 µM",14.96%
c1ccc(-c2n[nH]c(CCNc3nnc(C4CCC4)o3)n2)cc1,Percent Effect,"30.3 µM, […]",99.86%
FC1(F)CCN(Cc2ccccn2)CC12CCN(c1ncccn1)C2.O=C(O)C(F)(F)F (stereo unspecified),Percent Effect,"30.3 µM, […]",-64.14%
Cc1n[nH]c(C)c1CCC(=O)N1CCC(O)(CN2CCOCC2)C1 (stereo unspecified),Percent Effect,"30.3 µM, […]",-4.476%
COC(=O)[C@H](CCSC)NC(=O)Cc1c(C)nn(-c2ccccc2)c1C,Percent Effect,"30 µM, 30.03 µM",101%
O=C(Nc1ccccc1)N1C(CN2CCOCC2)[C@]2(O)CC[C@H]1CC2 (stereo partly specified),Percent Effect,"30.3 µM, […]",6.609%
CCNC(=O)[C@@H]1C[C@H](N)CN1Cc1ccc(Sc2ccc(C)cc2)o1,Percent Effect,"30.3 µM, […]",18.4%
CCC(=O)N1Cc2nccn2CC(CN(C)Cc2cccnc2)C1.O=C(O)C(F)(F)F.O=C(O)C(F)(F)F (stereo unspecified),Percent Effect,"30 µM, 30.03 µM",3.591%
COCCn1cc(NC(=O)NCC(C)N2CCOCC2)cn1 (stereo unspecified),Percent Effect,"30.3 µM, […]",-22.83%
Cc1cc(C)n(CCCn2cncc2-c2ccc3c(c2)CC(C)N3C)n1.Cl (stereo unspecified),Percent Effect,"30.3 µM, […]",83.42%
Cc1ccc2c(c1)C(NCc1ccccn1)CC2 (stereo unspecified),Percent Effect,"30 µM, 30.03 µM",31.05%
CN(C)C(=O)c1cccc(NC(=O)N(CCO)Cc2ccsc2)c1,Percent Effect,"30 µM, 30.03 µM",-3.434%
O=C(Nc1cnccn1)[C@@H]1COC[C@H]2CN(C3CCC3)C[C@H]21.O=C(O)C(F)(F)F,Percent Effect,"30 µM, 30.03 µM",-9.316%
COc1ccccc1CC1CCCN(CCC(N)=O)C1 (stereo unspecified),Percent Effect,"30.3 µM, […]",100.1%
CCN1CCCC(O)(c2nc(C)c(CCOc3ccc(F)cc3)s2)CC1 (stereo unspecified),Percent Effect,"30.3 µM, […]",-11.99%
Fc1ccc(CN2CCC(F)(F)C3(CCN(c4cnccn4)C3)C2)cc1.O=C(O)C(F)(F)F.O=C(O)C(F)(F)F (stereo unspecified),Percent Effect,"30.3 µM, […]",93.17%
COc1ccnc(NC(=O)c2cscn2)c1,Percent Effect,"30 µM, 30.03 µM",7.926%
O=C(O)C(F)(F)F.c1cnc(NC2COC3(CCN(Cc4nccs4)CC3)C2)cn1 (stereo unspecified),Percent Effect,"30.3 µM, […]",-510.2%
Cc1ccccc1-n1ncc(C(C)N)c1C (stereo unspecified),Percent Effect,"30.3 µM, […]",-16.93%
CN(Cc1ccccc1)C1COC2(CCN(Cc3nccs3)CC2)C1.O=C(O)C(F)(F)F (stereo unspecified),Percent Effect,"30 µM, 30.03 µM",56.78%
O=C(Cc1ccc(F)c(F)c1)NC1COc2ccccc2C1=O (stereo unspecified),Percent Effect,"30.3 µM, […]",53.93%
Cc1ccccc1SC1CCN(C(=O)C2CNC(=O)N2)CC1 (stereo unspecified),Percent Effect,"30.3 µM, […]",-1.493%
Cc1nn(C)c2nc(-c3ccccn3)nc(NC[C@@H]3CCCO3)c12,Percent Effect,"30 µM, 30.03 µM",-82.13%
O=C(c1ccc[nH]1)N1CCn2cc(Cn3cncn3)nc2C1,Percent Effect,"30 µM, 30.03 µM",-19.87%
Cl.Cl.Cn1nc(C2CNCCO2)cc1CCOc1ccc(Cl)cc1 (stereo unspecified),Percent Effect,"30.3 µM, […]",53.46%
CO[C@@H]1CCN(C(=O)c2ccccn2)[C@H]1Cc1ccccc1.O=C(O)C(F)(F)F,Percent Effect,"30.3 µM, […]",3.29%
c1cnc(N2CCC3(CCCN(CC4CCCCC4)C3)C2)cn1 (stereo unspecified),Percent Effect,"30.3 µM, […]",-7.519%
Cc1ccc(-c2ccccc2CC2CNCCNC2=O)c(C)c1.Cl (stereo unspecified),Percent Effect,"30.3 µM, […]",25.6%
Cc1ccc(CN2CCCC3(CCN(S(C)(=O)=O)C3)C2)o1.O=C(O)C(F)(F)F (stereo unspecified),Percent Effect,"30 µM, 30.03 µM",16.24%
O=C(O)C(F)(F)F.O=C(O)C(F)(F)F.c1coc(CN2C[C@@H]3CN(Cc4ccoc4)CCO[C@@H]3C2)c1,Percent Effect,"30.3 µM, […]",-14.62%
Cc1nc(Nc2ncccn2)cc(C2CCCN2CC(C)C)n1 (stereo unspecified),Percent Effect,"30 µM, 30.03 µM",-16.62%
CN(C)c1ncc(C2Nc3ccccc3C3=NCCCN32)cn1.Cl (stereo unspecified),Percent Effect,"30.3 µM, […]",-6.507%
CS(=O)(=O)NCc1cncc2c1CCN(C(=O)N1CCCC1)C2.Cl,Percent Effect,"30.3 µM, […]",-11.25%
Cc1cc(C(=O)N2CCN(c3nc4c(C(C)C)cccc4s3)CC2)no1,Percent Effect,"30 µM, 30.03 µM",-24.13%
Cc1nnc([C@@]23CCO[C@@H]2CCN(S(=O)(=O)c2ccccc2)C3)o1,Percent Effect,"30.3 µM, […]",-46.55%
CN(Cc1cccnc1)C1COC2(CCN(Cc3nccs3)CC2)C1.O=C(O)C(F)(F)F.O=C(O)C(F)(F)F.O=C(O)C(F)(F)F (stereo unspecified),Percent Effect,"30.3 µM, […]",-7.601%
N#Cc1cn(C2CC2)c(=O)n(Cc2noc(-c3cccs3)n2)c1=O,Percent Effect,"30.3 µM, […]",18.62%
O=C(C1CCCC1)N1CCC2(CC1)COCCN2CC1CC1.O=C(O)C(F)(F)F,Percent Effect,"30.3 µM, […]",-13.33%
CCN1CCC2(CC1)CC(NCc1ccncc1)c1ccccc1O2.O=C(O)C(F)(F)F.O=C(O)C(F)(F)F.O=C(O)C(F)(F)F (stereo unspecified),Percent Effect,"30 µM, 30.03 µM",1.43%
O=C(CN1CCC(c2ccnn2CCO)CC1)NCc1ccco1,Percent Effect,10 µM,-47.08%
O=C(O)C(F)(F)F.O=C(c1ccno1)N1CC[C@@H]2O[C@H](COCCN3CCCC3)CC[C@@H]21,Percent Effect,"30 µM, 30.03 µM",39.45%
CCCN(Cc1cnc2ccccc2n1)Cc1ccccc1OC,Percent Effect,"30.3 µM, […]",99.59%
CCCN(Cc1nc2ccccc2[nH]1)Cc1ccccc1OC,Percent Effect,"30.3 µM, […]",15.38%
CCCN(Cc1ccccn1)Cc1ccccc1OC,Percent Effect,"30.3 µM, […]",-7.297%
Cc1cccc(CN2CCn3cc(Cn4cccn4)nc3C2)n1.O=C(O)C(F)(F)F.O=C(O)C(F)(F)F.O=C(O)C(F)(F)F,Percent Effect,"30 µM, 30.03 µM",-12.32%
O=C(O)C(F)(F)F.O=C(c1cnccn1)N1CCOC2(CCCN(c3ncccc3F)C2)C1 (stereo unspecified),Percent Effect,"30.3 µM, […]",-33.25%
O=C(O)C(F)(F)F.O=C(c1ccnnc1)N1CC[C@]2(C[C@H](Oc3ncccc3F)CO2)C1,Percent Effect,"30 µM, 30.03 µM",-5.807%
COc1ccc(CNC(=O)Nc2ccc(S(=O)(=O)C(F)F)cc2)cc1,Percent Effect,"30 µM, 30.03 µM",-8.777%
Cn1ccc(CNC(=O)Nc2ccc(S(=O)(=O)C(F)F)cc2)c1,Percent Effect,"30 µM, 30.03 µM",-7.299%
CN(C)c1ccc(CNC(=O)Nc2ccc(S(=O)(=O)C(F)F)cc2)cc1,Percent Effect,"30 µM, 30.03 µM",71.22%
COCCNC(=O)CN1CCN(c2nc(C)cs2)CC1,Percent Effect,10 µM,-57.99%
CC(C)C(=O)Nc1ccc(Oc2ccc3c(c2)OCO3)nc1,Percent Effect,"30 µM, 30.03 µM",-14.33%
CCC(=O)NCCCn1c(-c2cccnc2C)cc2cccnc21.Cl,Percent Effect,"30.3 µM, […]",-13.2%
CN(Cc1cccs1)C(=O)c1ccc(=O)n(C)c1,Percent Effect,"30.3 µM, […]",98.98%
COCCN(Cc1cccs1)C(=O)c1ccc(=O)n(C)c1,Percent Effect,"30.3 µM, […]",-3.424%
CCN(Cc1cccs1)C(=O)c1ccc(=O)n(C)c1,Percent Effect,"30.3 µM, […]",-2.313%
COc1ccc(NC(=O)Cn2nc(C)c(C)cc2=O)cc1OC,Percent Effect,"30.3 µM, […]",-10.01%
CC(=O)c1c(C)nn(CC(=O)Nc2ccc(Br)cc2)c1C,Percent Effect,"30.3 µM, […]",101.3%
CC(=O)c1c(C)nn(CC(=O)Nc2ccc(F)cc2)c1C,Percent Effect,"30.3 µM, […]",-35.96%
COc1ccc(NC(=O)Cn2nc(C)c(C(C)=O)c2C)cc1,Percent Effect,"30.3 µM, […]",101.9%
COc1ccc(NC(=O)Cn2nc(C)c(C)cc2=O)cc1,Percent Effect,"30 µM, 30.03 µM",-33.88%
Cc1cc(=O)n(CC(=O)Nc2ccc(Cl)cc2)nc1C,Percent Effect,"30 µM, 30.03 µM",-26.52%
Cc1ccc(Nc2nccc(C3CCN(CC(N)=O)C3)n2)nc1 (stereo unspecified),Percent Effect,"30.3 µM, […]",-50.23%
O=C(O)C(F)(F)F.O=C(c1ccccc1)N1CCC[C@]2(C[C@@H](OCc3ccccn3)CO2)C1,Percent Effect,"30.3 µM, […]",-136.6%
O=C(C1CC1)N1CCCC1c1nnc2n1CCCCC2 (stereo unspecified),Percent Effect,"30 µM, 30.03 µM",-31.5%
CN(C)C(=O)CN1CCn2cc(Cn3cccn3)nc2C1.O=C(O)C(F)(F)F.O=C(O)C(F)(F)F,Percent Effect,"30 µM, 30.03 µM",-43.32%
CCNc1cc2c(nn1)CCN(C(=O)c1cc3cccc(C)c3o1)C2,Percent Effect,10 µM,-32.26%
same,Percent Effect,"30.3 µM, […]",29.79%
CC(C)CN1Cc2nc(N3CCCC(C)C3)ncc2C1=O (stereo unspecified),Percent Effect,"30 µM, 30.03 µM",-5.722%
Cl.Cl.O=C(CN1CCN(CC(O)C2CC2)CC1)NCc1ccccc1Cl (stereo unspecified),Percent Effect,"30.3 µM, […]",-15.94%
COc1ccc(C(=O)NCCCOC(C)c2ccccc2)c(OC)c1 (stereo unspecified),Percent Effect,"30.3 µM, […]",17.87%
